Compound activity deposited in PubChem by The Scripps Research Institute Molecular Screening Center.
The list is not random: actives were taken first. Their share in the collection is about 3.5%.
FBW7 act – activators of human E3 ligase FBW7; Q969H0; AlphaScreen FBW7–phospho-cyclin E peptide binding, activator screen; normalized activity (activation), % at 26.1 µM; 650,000 compounds, 0.13% hits; AID 1259310; in the data active = normalized activity above about 1.9%;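 also: purified mutant Fbw7 with reduced substrate affinity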
Target sequence (Q969H0 whole entry, looked up): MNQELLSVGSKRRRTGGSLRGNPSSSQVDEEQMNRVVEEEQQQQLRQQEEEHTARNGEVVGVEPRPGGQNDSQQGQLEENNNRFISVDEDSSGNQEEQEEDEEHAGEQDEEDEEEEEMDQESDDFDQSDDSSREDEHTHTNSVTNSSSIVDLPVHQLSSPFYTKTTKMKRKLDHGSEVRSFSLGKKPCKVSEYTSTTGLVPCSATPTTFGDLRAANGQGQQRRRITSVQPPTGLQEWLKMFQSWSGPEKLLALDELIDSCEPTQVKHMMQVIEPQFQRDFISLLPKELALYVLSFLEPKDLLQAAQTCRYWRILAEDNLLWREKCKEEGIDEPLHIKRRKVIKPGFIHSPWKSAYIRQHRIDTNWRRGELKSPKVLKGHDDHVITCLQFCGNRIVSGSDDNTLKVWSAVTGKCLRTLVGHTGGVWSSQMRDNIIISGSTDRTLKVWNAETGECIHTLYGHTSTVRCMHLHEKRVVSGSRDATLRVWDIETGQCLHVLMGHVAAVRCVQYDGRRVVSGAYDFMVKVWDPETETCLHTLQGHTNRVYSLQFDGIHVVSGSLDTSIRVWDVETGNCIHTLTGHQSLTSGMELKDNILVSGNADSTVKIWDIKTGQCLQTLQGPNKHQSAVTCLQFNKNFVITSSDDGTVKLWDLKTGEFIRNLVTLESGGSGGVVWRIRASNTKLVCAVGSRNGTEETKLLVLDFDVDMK
TEAD-YAP inh – TEAD-YAP interaction inhibition; HEK-TIYL cells, TEAD-Gal4/YAP UAS-luciferase luminescence; 640,000 compounds, 1.4% hits; inhibition, % at 9.12 µM; in the data active = inhibition above about 32%;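 also: 0% = median of test compound wells and 100% = reference inhibitor wells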
GPR151 ag – human GPR151 activation; activation, % at 11.2 µM; PathHunter beta-arrestin GPR151 cells, luminescence; 650,000 compounds, 1% hits; in the data active = activation above about 4.9%;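 also: 0% = median of compound wells and 100% = cells with positive control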
MITF inh – inhibitors of human MITF. O75030. AlphaScreen MITF homodimerization, bead proximity signal. inhibition, % at 2.6 µM. 650,000 compounds, 0.91% hits; in the data active = inhibition above about 50%;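 also: 0% = vehicle wells with protein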
GPR151 conf act – confirmation of human GPR151 activators; shares compounds with GPR151 ag; GPR151 PathHunter beta-arrestin cells, luminescence, 90 min; % of EA-reagent control over plate median; activation, % at 11.2 µM; 6,700 tested, under 10 active;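 active = mean percent activation across replicates above the confirmation screen cutoff of 4.91%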
GPR119 ag – counter-screen for GPR151 activators: effect on human GPR119; 6,700 compounds, 0.3% hits; shares compounds with GPR151 ag; activation, % at 11.2 µM; AID 1508611; GPR119 PathHunter beta-arrestin cells, luminescence, 90 min; 0 = compound-well median, 100 = enzyme-acceptor control;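 active = mean percent activation in the counterscreen above 29.09%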;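 also: counterscreen on off-target GPR119 to flag nonselective hits from the GPR151 activator screen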
An asterisk follows results filed as active; . = no result shown; ! = not confirmed by another sample.

SMILES	FBW7 act	TEAD-YAP inh	GPR151 ag	MITF inh	GPR151 conf act	GPR119 ag
Cc1cc(/C=N/NC(=O)CC#N)c(C)n1-c1ccc(Cl)cc1	-0.3	2.6	0.7	29.5	.	.
CCCCCOc1ccc(NC(=O)C(C)C)cc1	0.0	-67.8	13.7*	-10.6	-0.2	-1.9
O=C(Nc1ccc2oc(=O)ccc2c1)c1ccc([N+](=O)[O-])cc1Cl	-0.1	16.1	9.0*	6.2	0.7	-3.6
COc1ccc(-c2noc(CCC(=O)Nc3cccc(Cl)c3)n2)cc1	-0.2	-0.4	9.5*	-4.8	0.4	5.2
COc1cc(NC(=O)c2ccc(-c3ccc(C(=O)NC4CC4)cc3)s2)cc(OC)c1OC	0.1	43.2*	5.3*	7.2	0.6	4.0
O=C(CC(=O)N/N=C/c1c(F)cccc1Cl)NCCc1ccccc1	0.0	-0.3	5.6*	-5.0	0.6	-0.4
CCCCN(C)S(=O)(=O)c1cc2c(cc1C)N(C(C)=O)CCO2	-0.1	-1.6	6.2*	-3.4	1.1	0.2
COc1ccc(-c2cn3nc(N4CCCC(C(=O)O)C4)sc3n2)cc1 (stereo unspecified)	0.3	-3.5	-0.1	41.5	.	.
O=C(O)c1ccc(NC(=S)NC(=O)c2ccccc2I)cc1	-0.1	0.8	-3.3	-9.5	.	.
CC(C)(C)OC(=O)NC(CC(N)=O)C(=O)NC(COCc1ccccc1)C(=O)NC(Cc1ccc(OCc2ccccc2)cc1)C(N)=O (stereo unspecified)	0.0	-4.6	0.3	-7.5	.	.
Cn1nc([N+](=O)[O-])c2c(-c3nc4ccccc4n3C)c(N)n(CCc3ccccc3)c2c1=O	-0.3	7.3	6.0*	1.3	-1.5	-11.1
CCCCC1CC(C)(c2csc(Nc3ccccc3Cl)n2)OC1=O (stereo unspecified)	0.3	-3.7	-1.2	-0.8	.	.
OC(COc1ccccc1CN1CCCC1)CN1CCc2ccccc2C1 (stereo unspecified)	-0.1	5.7	8.9*	-8.1	-0.4	-4.0
Cc1ccc(-n2ncc3c(SCC(N)=O)ncnc32)c(C)c1	0.3	-5.6	-0.2	10.8	.	.
COc1ccc(NC(=O)/C=C/C(=O)O)cc1	-0.1	-7.2	-1.7	4.3	.	.
COc1ccc(-c2noc(CNC(=O)COc3ccc(C)c(C)c3)n2)cc1	0.1	-12.1	-1.8	3.0	.	.
Cc1cccc(CCNC(=O)NCc2noc3ccccc23)c1	0.0	-14.2	14.5*	-4.6	0.3	-1.4
O=C(NC(=S)NCc1ccco1)c1ccccc1Cl	0.0	-4.8	1.3	1.0	.	.
O=C(CSCC(=O)N1CCCCC1)Nc1nc(-c2ccc(Cl)s2)cs1	0.0	-24.4	6.1*	0.7	0.0	7.1
O=C(O)c1ccc(Nn2c(=S)[nH]c3ccccc3c2=O)cc1	0.0	-0.5	5.0*	5.5	-0.5	-11.7
CC(C)Oc1c(Cl)cc(C=O)cc1Cl	0.1	21.8	6.8*	11.9	-0.5	-0.5
O=C(Cc1nc2scc(-c3ccccc3)c2c(=O)[nH]1)N1CCOCC1	0.0	2.6	11.0*	0.6	0.3	13.4
O=C(O)CN(Cc1ccc(Cl)cc1)S(=O)(=O)c1ccc(Cl)cc1	0.0	3.3	5.1*	-7.7	0.1	-6.1
CSC(=N)N	0.2	4.8	11.0*!	-1.0	-0.7	4.2
COc1ccccc1/C=C/CN1CCNC(=O)C1CC(=O)NC1CCOCC1 (stereo unspecified)	-0.2	6.8	4.9*	-6.4	-0.7	-11.1
COc1ccc(NC(=O)Cn2nnc(-c3c[nH]c4ccccc34)n2)c(OC)c1	-0.1	2.0	0.2	1.2	.	.
CC(C)c1ccc(C(=O)Nc2ccc(N(C)C)cc2)cc1	-0.2	6.5	18.8*	6.5	-1.1	-11.1
COc1ccc(N2CCN(CC(O)COc3ccccc3C(C)=O)CC2)cc1 (stereo unspecified)	-0.1	9.2	5.9*	14.6	0.1	8.3
